Assay results taken from PubChem BioAssay (EPA / NIEHS).
Records with an inconclusive call do not appear. The source made the active and inactive calls. Rule for the calls: active = hit-call score of the fitted dose curve at least 0.9, where 1 is the maximum; inconclusive = response in the unintended direction; inactive = score below 0.9.

Assays:
[1] = target: Peroxisome proliferator-activated receptor gamma (Homo sapiens) (UniProt P37231); test: ATG_PPARg_TRANS: Attagene TRANS-FACTORIAL HepG2 Assay for human Peroxisome Proliferator-activated Receptor-gamma (PPARg) (AID 2283007)
Peroxisome proliferator-activated receptor gamma (Homo sapiens), sequence (P37231 whole entry, looked up): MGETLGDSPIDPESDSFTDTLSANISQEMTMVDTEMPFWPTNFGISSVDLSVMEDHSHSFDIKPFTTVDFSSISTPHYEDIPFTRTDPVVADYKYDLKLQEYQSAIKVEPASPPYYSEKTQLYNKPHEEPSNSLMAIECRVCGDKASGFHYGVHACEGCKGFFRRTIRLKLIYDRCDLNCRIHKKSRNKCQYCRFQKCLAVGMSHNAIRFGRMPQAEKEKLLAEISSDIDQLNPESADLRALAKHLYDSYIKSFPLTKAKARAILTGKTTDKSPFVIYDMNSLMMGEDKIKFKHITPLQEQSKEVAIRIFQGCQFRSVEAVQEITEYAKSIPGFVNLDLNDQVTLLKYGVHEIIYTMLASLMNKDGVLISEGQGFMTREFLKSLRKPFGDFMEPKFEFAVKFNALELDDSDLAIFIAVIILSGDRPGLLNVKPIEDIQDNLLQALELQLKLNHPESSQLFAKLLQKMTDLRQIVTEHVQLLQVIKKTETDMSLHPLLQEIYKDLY
In short: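 Twenty-four hours after chemical dosing of transiently transfected HepG2 cells, isolated RNA was converted to cDNA, reporter sequences amplified and 6-FAM-labelled, then HpaI-digested and analysed by capillary electrophoresis. Signal increase against DMSO was fitted.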

[2] = target: Nuclear receptor subfamily 1 group I member 2 (Homo sapiens) (UniProt O75469); test: ATG_PXR_TRANS: Attagene TRANS-FACTORIAL HepG2 Assay for human Pregnane X Receptor (PXR) (AID 2283008)
Nuclear receptor subfamily 1 group I member 2 (Homo sapiens), sequence (O75469 whole entry, looked up, the tested form may be a part): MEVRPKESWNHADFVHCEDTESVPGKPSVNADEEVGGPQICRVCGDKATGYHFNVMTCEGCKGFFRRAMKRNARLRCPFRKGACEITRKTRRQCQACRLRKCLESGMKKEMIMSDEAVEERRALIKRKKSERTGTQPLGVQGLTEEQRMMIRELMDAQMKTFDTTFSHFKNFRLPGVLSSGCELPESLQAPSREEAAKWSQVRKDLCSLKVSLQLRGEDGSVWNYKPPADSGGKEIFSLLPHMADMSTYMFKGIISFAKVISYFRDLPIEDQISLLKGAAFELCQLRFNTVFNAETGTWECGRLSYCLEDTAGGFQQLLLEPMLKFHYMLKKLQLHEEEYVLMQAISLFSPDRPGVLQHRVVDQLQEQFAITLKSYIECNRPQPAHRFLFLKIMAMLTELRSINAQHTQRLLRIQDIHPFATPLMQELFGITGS
In short: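 HepG2 cells transiently transfected with GAL4-UAS reporter units and PXR-Gal4 chimera, exposed 24 h. Reporter mRNA quantified by RT-PCR, fluorescent labelling, HpaI digestion and capillary electrophoresis; gain of signal vs DMSO.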

[3] = target: human Retinoic Acid Receptor gamma (RARg), RARG (gene 5916) (UniProt P13631); test: ATG_RARg_TRANS: Attagene TRANS-FACTORIAL HepG2 Assay for human Retinoic Acid Receptor gamma (RARg) (AID 2283009)
human Retinoic Acid Receptor gamma (RARg), RARG (gene 5916), sequence (P13631 whole entry, looked up): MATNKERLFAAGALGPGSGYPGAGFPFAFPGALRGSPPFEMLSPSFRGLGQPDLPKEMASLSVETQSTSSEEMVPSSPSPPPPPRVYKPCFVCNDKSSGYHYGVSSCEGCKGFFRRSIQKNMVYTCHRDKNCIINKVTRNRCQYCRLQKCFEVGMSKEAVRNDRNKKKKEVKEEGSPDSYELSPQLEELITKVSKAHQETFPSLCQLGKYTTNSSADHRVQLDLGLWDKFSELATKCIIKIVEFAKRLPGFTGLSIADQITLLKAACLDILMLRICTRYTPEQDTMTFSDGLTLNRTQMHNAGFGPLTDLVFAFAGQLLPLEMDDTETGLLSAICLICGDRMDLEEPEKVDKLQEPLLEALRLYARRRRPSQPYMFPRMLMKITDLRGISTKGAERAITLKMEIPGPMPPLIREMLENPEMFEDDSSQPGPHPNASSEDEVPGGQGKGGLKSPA
In short: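 Transient transfection of HepG2 with multi-reporter constructs, then 24 h chemical treatment. Total RNA isolated, reverse-transcribed, PCR-amplified, fluorescently labelled and resolved by capillary electrophoresis; activity scored as mRNA induction versus DMSO.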

[4] = target: human RAR-related Orphan Receptor beta (RORb), RORB (gene 6096) (UniProt Q92753); test: ATG_RORb_TRANS: Attagene TRANS-FACTORIAL HepG2 Assay for human RAR-related Orphan Receptor beta (RORb) (AID 2283010)
human RAR-related Orphan Receptor beta (RORb), RORB (gene 6096), sequence (Q92753 whole entry, looked up, the tested form may be a part): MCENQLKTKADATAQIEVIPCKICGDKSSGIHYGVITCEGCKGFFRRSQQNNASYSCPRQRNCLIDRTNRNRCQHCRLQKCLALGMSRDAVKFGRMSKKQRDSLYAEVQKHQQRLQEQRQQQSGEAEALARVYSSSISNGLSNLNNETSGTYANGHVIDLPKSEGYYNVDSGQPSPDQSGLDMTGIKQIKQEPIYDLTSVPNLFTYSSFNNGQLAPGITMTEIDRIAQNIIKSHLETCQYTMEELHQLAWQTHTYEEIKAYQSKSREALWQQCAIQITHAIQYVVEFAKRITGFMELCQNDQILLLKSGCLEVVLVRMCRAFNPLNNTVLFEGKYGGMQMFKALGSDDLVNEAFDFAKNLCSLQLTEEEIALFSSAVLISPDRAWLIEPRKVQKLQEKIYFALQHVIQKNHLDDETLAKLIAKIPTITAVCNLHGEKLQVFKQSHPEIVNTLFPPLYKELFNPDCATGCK
In short: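 Readout is reporter-gene mRNA induction, detected as fluorescence after RT-PCR and capillary electrophoresis, fitted for gain of signal against DMSO controls. Transiently transfected HepG2 liver cells carrying GAL4-UAS reporter constructs were treated for 24 hours.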

[5] = target: Retinoic acid receptor RXR-alpha (Homo sapiens) (UniProt P19793); test: ATG_RXRa_TRANS: Attagene TRANS-FACTORIAL HepG2 Assay for human Retinoid X Receptor alpha (RXRa) (AID 2283012)
Retinoic acid receptor RXR-alpha (Homo sapiens), sequence (P19793 whole entry, looked up, the tested form may be a part): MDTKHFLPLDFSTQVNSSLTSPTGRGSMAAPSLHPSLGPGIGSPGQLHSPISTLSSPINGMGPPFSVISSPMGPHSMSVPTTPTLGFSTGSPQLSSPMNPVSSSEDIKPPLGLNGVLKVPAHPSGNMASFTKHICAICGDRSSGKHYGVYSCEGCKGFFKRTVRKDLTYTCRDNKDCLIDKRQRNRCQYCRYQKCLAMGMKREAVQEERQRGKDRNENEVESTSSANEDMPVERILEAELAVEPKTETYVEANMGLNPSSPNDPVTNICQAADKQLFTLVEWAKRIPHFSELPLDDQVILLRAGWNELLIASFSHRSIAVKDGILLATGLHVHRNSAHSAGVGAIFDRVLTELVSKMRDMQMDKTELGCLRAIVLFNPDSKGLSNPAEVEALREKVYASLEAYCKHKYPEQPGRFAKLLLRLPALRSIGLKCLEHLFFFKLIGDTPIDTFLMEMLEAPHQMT
In short: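 Transient transfection of human HepG2 with multiple GAL4-UAS reporter constructs; 24 h compound exposure; total RNA isolated, reverse-transcribed, PCR-amplified, 6-FAM labelled, HpaI-cut, resolved by capillary electrophoresis. Positive-direction fit versus DMSO.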

[6] = target: human Retinoid X Receptor beta (RXRb), RXRB (gene 6257) (UniProt P28702); test: ATG_RXRb_TRANS: Attagene TRANS-FACTORIAL HepG2 Assay for human Retinoid X Receptor beta (RXRb) (AID 2283013)
human Retinoid X Receptor beta (RXRb), RXRB (gene 6257), sequence (P28702 whole entry, looked up, the tested form may be a part): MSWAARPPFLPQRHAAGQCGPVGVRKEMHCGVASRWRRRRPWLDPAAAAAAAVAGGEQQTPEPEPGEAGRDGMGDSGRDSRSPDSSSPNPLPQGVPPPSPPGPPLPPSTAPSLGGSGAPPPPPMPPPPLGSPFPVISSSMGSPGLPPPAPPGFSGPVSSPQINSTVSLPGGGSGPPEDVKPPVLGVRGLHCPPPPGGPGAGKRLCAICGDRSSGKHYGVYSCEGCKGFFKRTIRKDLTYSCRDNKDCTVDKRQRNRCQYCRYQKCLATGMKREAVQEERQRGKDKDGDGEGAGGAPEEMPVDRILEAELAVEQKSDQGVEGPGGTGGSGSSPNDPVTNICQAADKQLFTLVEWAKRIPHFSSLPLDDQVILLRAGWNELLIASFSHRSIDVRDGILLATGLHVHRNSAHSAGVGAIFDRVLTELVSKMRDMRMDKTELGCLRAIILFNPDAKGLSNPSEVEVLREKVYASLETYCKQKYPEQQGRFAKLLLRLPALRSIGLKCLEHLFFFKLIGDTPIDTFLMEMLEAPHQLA
In short: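 Transfect HepG2 with GAL4-UAS multi-reporter constructs (chimeric NR-Gal4, TRANS format); dose compound 24 h; isolate RNA, RT-PCR, FAM primer extension, HpaI digest; quantify by capillary electrophoresis; positive direction vs DMSO.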

[7] = target: human Thyroid Receptor alpha (THRa1), THRA (gene 7067) (UniProt P10827); test: ATG_THRa1_TRANS: Attagene TRANS-FACTORIAL HepG2 Assay for human Thyroid Receptor alpha (THRa1) (AID 2283014)
human Thyroid Receptor alpha (THRa1), THRA (gene 7067), sequence (P10827 whole entry, looked up, the tested form may be a part): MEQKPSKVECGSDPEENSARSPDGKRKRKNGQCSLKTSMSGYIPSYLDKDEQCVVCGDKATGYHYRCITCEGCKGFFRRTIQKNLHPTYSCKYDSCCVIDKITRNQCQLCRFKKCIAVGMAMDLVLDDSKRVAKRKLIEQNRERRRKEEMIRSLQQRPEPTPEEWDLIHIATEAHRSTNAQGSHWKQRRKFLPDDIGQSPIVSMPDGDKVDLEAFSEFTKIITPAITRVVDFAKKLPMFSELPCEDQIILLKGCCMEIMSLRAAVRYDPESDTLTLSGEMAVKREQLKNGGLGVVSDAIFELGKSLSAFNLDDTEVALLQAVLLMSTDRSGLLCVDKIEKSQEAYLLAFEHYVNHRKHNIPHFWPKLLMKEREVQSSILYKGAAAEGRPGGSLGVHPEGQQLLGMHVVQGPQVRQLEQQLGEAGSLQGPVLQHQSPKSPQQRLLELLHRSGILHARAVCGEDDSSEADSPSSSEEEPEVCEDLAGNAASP
In short: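 HepG2 cells transiently transfected with multiplexed GAL4-UAS reporter units for exogenous chimeric THRa1-Gal4; reporter mRNA measured 24 h after dosing by RT-PCR, 6-FAM labelling, HpaI digestion and capillary electrophoresis. Gain-of-signal fitted versus DMSO baseline.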

[8] = target: human Vitamin D Receptor (VDR), VDR (gene 7421) (UniProt P11473); test: ATG_VDR_TRANS: Attagene TRANS-FACTORIAL HepG2 Assay for human Vitamin D Receptor (VDR) (AID 2283022)
human Vitamin D Receptor (VDR), VDR (gene 7421), sequence (P11473 whole entry, looked up, the tested form may be a part): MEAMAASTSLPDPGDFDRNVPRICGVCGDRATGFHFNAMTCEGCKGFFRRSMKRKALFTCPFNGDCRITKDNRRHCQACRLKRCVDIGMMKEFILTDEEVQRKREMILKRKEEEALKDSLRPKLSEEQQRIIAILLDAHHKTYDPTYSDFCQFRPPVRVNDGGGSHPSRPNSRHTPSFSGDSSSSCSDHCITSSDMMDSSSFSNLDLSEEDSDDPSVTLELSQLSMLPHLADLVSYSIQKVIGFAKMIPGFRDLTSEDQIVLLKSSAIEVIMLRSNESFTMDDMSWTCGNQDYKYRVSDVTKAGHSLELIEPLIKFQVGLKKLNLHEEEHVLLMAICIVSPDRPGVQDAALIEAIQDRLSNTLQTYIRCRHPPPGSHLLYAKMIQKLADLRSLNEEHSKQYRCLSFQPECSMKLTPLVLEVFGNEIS
In short: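 HepG2 cells were transiently transfected with multiple GAL4-UAS reporter units, so signal reflects exogenous chimeric receptor-Gal4 activity. After 24 h compound exposure, reporter mRNA was measured by RT-PCR, fluorescent labelling and capillary electrophoresis, fitted for gain of signal versus DMSO.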

[9] = target: human RAR-related Orphan Receptor gamma (RORg), RORC (gene 6097) (UniProt P51449); test: ATG_RORg_TRANS: Attagene TRANS-FACTORIAL HepG2 Assay for human RAR-related Orphan Receptor gamma (RORg) (AID 2283011)
human RAR-related Orphan Receptor gamma (RORg), RORC (gene 6097), sequence (P51449 whole entry, looked up, the tested form may be a part): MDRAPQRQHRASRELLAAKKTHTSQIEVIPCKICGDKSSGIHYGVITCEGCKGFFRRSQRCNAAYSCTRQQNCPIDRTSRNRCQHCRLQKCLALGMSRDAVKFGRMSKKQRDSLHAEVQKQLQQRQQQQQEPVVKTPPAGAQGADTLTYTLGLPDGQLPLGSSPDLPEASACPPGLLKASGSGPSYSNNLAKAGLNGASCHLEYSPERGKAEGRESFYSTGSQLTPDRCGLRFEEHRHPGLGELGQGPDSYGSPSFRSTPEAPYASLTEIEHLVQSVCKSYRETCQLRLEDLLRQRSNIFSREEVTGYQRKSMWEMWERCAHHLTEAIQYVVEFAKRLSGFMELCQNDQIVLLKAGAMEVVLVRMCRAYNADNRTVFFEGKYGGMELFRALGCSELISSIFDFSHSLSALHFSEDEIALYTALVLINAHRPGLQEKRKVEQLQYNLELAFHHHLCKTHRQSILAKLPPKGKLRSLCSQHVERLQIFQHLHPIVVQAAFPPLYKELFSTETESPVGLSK
In short: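 Readout: reporter transcript induction (RT-PCR, fluorescent primer extension, capillary electrophoresis) after 24 h compound exposure of transiently transfected HepG2 cells carrying a RORg-Gal4 chimera and GAL4-UAS reporters; DMSO served as baseline, with increasing signal fitted.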

[10] = target: Retinoic acid receptor alpha (Homo sapiens) (UniProt P10276); test: ATG_RARa_TRANS: Attagene TRANS-FACTORIAL HepG2 Assay for human Retinoic Acid Receptor alpha (RARa) (AID 2283005)
Retinoic acid receptor alpha (Homo sapiens), sequence (P10276 whole entry, looked up, the tested form may be a part): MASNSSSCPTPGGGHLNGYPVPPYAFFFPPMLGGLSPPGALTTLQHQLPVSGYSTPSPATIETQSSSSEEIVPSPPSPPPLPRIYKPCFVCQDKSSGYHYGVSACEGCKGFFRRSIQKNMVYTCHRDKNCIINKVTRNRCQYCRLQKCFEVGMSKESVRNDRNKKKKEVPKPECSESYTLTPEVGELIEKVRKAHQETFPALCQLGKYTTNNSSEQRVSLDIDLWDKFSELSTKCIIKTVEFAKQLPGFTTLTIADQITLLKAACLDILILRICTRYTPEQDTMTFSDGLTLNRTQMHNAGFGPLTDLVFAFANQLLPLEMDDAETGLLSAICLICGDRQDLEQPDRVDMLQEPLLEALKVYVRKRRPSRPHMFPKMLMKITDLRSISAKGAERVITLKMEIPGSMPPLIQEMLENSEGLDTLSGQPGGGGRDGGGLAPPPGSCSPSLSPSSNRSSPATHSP
In short: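 Reporter transcripts, measured by RT-PCR with fluorescent labeling and capillary electrophoresis after 24 h dosing, reflect activity of an exogenous human RARa–GAL4 fusion in transiently transfected HepG2. Fitted for increase relative to DMSO.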

Measured: AC50

O=C(NC(=O)c1c(F)cccc1F)Nc1cc(Cl)c(OC(F)(F)C(F)C(F)(F)F)cc1Cl (centres undefined)
inactive: [1] | [2] | [3] | [4] | [5] | [6] | [7] | [8]

CCOP(=S)(OCC)Oc1ccc(Cl)cc1Cl
inactive: [1] | [4] | [9] | [5] | [7] | [8]
active: [2] 3.85 µM | [6] 27.6 µM

CCN(CCO)CCO
inactive: [10]

N#Cc1ccc(Cl)cc1
inactive: [1] | [2] | [3] | [4] | [9] | [5] | [6]

CNC(=O)N(C)c1nc2ccccc2s1
active: [2] 52.8 µM
inactive: [1] | [4] | [9] | [6] | [7]

C=C(C)C(=O)OCC(CC)CCCC (centres undefined)
inactive: [1] | [5] | [6] | [7] | [8]

CNC(=O)CSP(=O)(OC)OC
inactive: [1] | [7]

Cc1ccc(CCl)cc1
inactive: [1] | [9] | [7]

CCOP(=S)(OCC)SCSc1cc(Cl)ccc1Cl
inactive: [1] | [9] | [7] | [8]
active: [6] 25.5 µM

O=NN1CCOCC1
inactive: [1] | [5] | [7] | [8]

CCCCCCCCBr
inactive: [1] | [5] | [6] | [8]

Nc1nc(N)nc(Cl)n1
inactive: [1] | [3] | [9] | [7]

c1cc[c]([Sb]([c]2ccccc2)[c]2ccccc2)cc1
active: [1] 23.5 µM | [2] 8.18 µM | [6] 4.36 µM
inactive: [5] | [7] | [8]

CC[N+](CC)(CC)CC
inactive: [1] | [5] | [6] | [7] | [8]

C=CC(=O)[O][Sn]([CH2]CCC)([CH2]CCC)[CH2]CCC
active: [1] 0.0934 µM | [2] 0.237 µM | [5] 0.00177 µM | [6] 0.000682 µM
inactive: [7] | [8]

C=CCOC(F)(C(F)(F)F)C(F)(F)F
inactive: [1] | [5] | [7] | [8]

COC(=O)c1cc(Oc2ccc(Cl)cc2Cl)ccc1[N+](=O)[O-]
active: [2] 13.7 µM
inactive: [3] | [9] | [5] | [6] | [7] | [8]

Nc1nc(=S)[nH][nH]1
active: [6] 164 µM
inactive: [1] | [2] | [9]
